Laboratory results published in PubChem BioAssay (EPA / NIEHS).
Where “and” joins values, the source holds several entries; their conditions need not be identical. Equal values may be shown once. Records with an inconclusive call do not appear. A structure can be active in one record and inactive in another. Calls of active or inactive are those of the source. How the source made its calls, unless noted: active means hit-call score of the fitted dose curve at least 0.9, where 1 is the maximum; inconclusive means response in the unintended direction; inactive means score below 0.9.

assay: UKN5_HCS_SBAD2_cell_viability: Viability Assessment in the University of Konstanz (UKN) Leist Lab Neurite Outgrowth Assay in human iPSC-derived immature Dorsal Root Ganglia Neurons (UKN5) (AID 2284056; active means hit-call score of the fitted dose curve at least 0.9, where 1 is the maximum; inactive means score below 0.9); conditions: not given
Summary of the method: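 iPSC-derived immature peripheral neurons (SBAD2) seeded on Matrigel with CHIR99021, SU5402 and DAPT, dosed 1 h later for 24 h. Viability from Hoechst H-33342 and calcein-AM live staining, high-content imaging; bidirectional fit versus DMSO.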

Compound | AC50 | outcome
C=C(C)C(=O)[O][Sn]([CH2]CCC)([CH2]CCC)[CH2]CCC | 246 nM (active) | 
O=C1C2(Cl)C3(Cl)C4(Cl)C(Cl)(Cl)C5(Cl)C3(Cl)C1(Cl)C5(Cl)C24Cl (stereo not given) |  | inactive
CCOP(=S)(OCC)Oc1nc(Cl)c(Cl)cc1Cl |  | inactive

assay: CCTE_Shafer_MEA_dev_LDH: CCTE's Lactate Dehydrogenase Assay for Cytotoxicity in the Neural Network Formation Assay, Shafer Lab (AID 2284068); conditions: not given;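 further: exposure for twelve days from plating with re-dosing on DIV 5 and 9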
Summary of the method: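 Primary rat cortical neurons were cultured on PEI-coated MEA plates and exposed from plating through day 12, with compound renewed at medium changes on DIV 5 and 9. LDH activity was read spectrophotometrically; loss of signal versus DMSO indicates reduced viability.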

Compound | AC50 | outcome
C=C(C)C(=O)[O][Sn]([CH2]CCC)([CH2]CCC)[CH2]CCC | 1.98 µM (active) | 
CCC(=O)C(CC(C)N(C)C)(c1ccccc1)c1ccccc1 (stereo not given) | 7.25 µM (active) | 
ClC1(Cl)C2(Cl)C3(Cl)C4(Cl)C(Cl)(Cl)C5(Cl)C3(Cl)C1(Cl)C5(Cl)C24Cl (stereo not given) | 1.92 µM (active) | 
COP(=O)(OC)O/C(=C\Cl)c1cc(Cl)c(Cl)cc1Cl | 50 µM (active) and 51.5 µM (active) | 
O=C(O)C(F)(F)C(F)(F)C(F)(F)C(F)(F)C(F)(F)C(F)(F)C(F)(F)C(F)(F)C(F)(F)C(F)(F)F |  | inactive
Cn1sc(Cl)cc1=O | 4.61 µM (active) | 
CC(=O)[O][Hg][c]1ccccc1 | 0.0183 µM (active) | 
O=C1C2(Cl)C3(Cl)C4(Cl)C(Cl)(Cl)C5(Cl)C3(Cl)C1(Cl)C5(Cl)C24Cl (stereo not given) | 8.19 µM (active) | 
CC(C)(C)c1cc(O)ccc1O | 15 µM (active) | 
CCOP(=S)(OCC)Oc1nc(Cl)c(Cl)cc1Cl | 13.2 µM (active) and 13.7 µM (active) and 24.3 µM (active) | 

assay: CCTE_Shafer_MEA_acute_AB: CCTE's Alamar Blue Assay for Cytotoxicity in the Neural Acute Assay, Shafer Lab (AID 2284069); conditions: not given;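 further: active compounds lower the viability signal compared with DMSO wells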
Summary of the method: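 Resazurin reduction (CellTiter Blue, 1:6 in fresh medium) read at ex 544/em 590 nm marks viability loss relative to DMSO. Cells: primary rat cortical neuron networks on microelectrode arrays, treated after baseline recording at 13 or 15 days in vitro.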

Compound | outcome | AC50
CC(C)(C)CC(C)(C)c1ccc(O)cc1 | inactive | 
O=C(Nc1ccc2[nH]ccc2c1)c1cc2cc(F)ccc2n1Cc1cccc(F)c1 | inactive | 
C[C@]12CCC(=O)C[C@@H]1CC[C@@H]1[C@@H]2CC[C@]2(C)[C@@H](O)CC[C@@H]12 | inactive | 
C=C(C)C(=O)[O][Sn]([CH2]CCC)([CH2]CCC)[CH2]CCC |  | 4.69 µM (active)
CCC(=O)C(CC(C)N(C)C)(c1ccccc1)c1ccccc1 (stereo not given) | inactive | 
CCC(C)(C)c1ccc(O)c(C(C)(C)CC)c1 |  | 35.4 µM (active)
ClC1(Cl)C2(Cl)C3(Cl)C4(Cl)C(Cl)(Cl)C5(Cl)C3(Cl)C1(Cl)C5(Cl)C24Cl (stereo not given) | inactive | 
CCCCCCCCc1ccc(O)cc1 | inactive | 
O=C(O)C(F)(F)C(F)(F)C(F)(F)C(F)(F)C(F)(F)C(F)(F)C(F)(F)C(F)(F)C(F)(F)C(F)(F)F | inactive | 
CCOP(=S)(OCC)SCSP(=S)(OCC)OCC | inactive | 
CCN1CCC2(CC1)COc1cc3c(cc12)N(C(=O)c1ccc(-c2ccc(-c4nnc(C)o4)cc2C)cc1)CC3 |  | 17.2 µM (active)
CC(=O)[O][Hg][c]1ccccc1 |  | 20 µM (active)
O=C1C2(Cl)C3(Cl)C4(Cl)C(Cl)(Cl)C5(Cl)C3(Cl)C1(Cl)C5(Cl)C24Cl (stereo not given) | inactive | 
COC(=O)Cc1ccccc1 | inactive | 
CC(C)(C)c1cc(O)ccc1O | inactive | 
CC(C)(c1ccccc1)c1ccc(O)c(C(C)(C)c2ccccc2)c1 | inactive | 
CC(C)(OO)c1ccccc1 | inactive | 

assay: UKN5_HCS_SBAD2_neurite_outgrowth: University of Konstanz (UKN) Leist Lab Neurite Outgrowth Assay in human iPSC-derived immature Dorsal Root Ganglia Neurons (UKN5) (AID 2284070; active means hit-call score of the fitted dose curve at least 0.9, where 1 is the maximum; inactive means score below 0.9); conditions: actives raise or lower the signal
Summary of the method: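 Read-out: calcein-AM-stained neurite area by high-content imaging, Hoechst H-33342 for viability, after 24 h exposure of iPSC-derived immature dorsal root ganglia neurons. Activity fitted in both directions relative to DMSO baseline.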

Compound | AC50 | outcome
C=C(C)C(=O)[O][Sn]([CH2]CCC)([CH2]CCC)[CH2]CCC | 0.127 µM (active) | 
O=C1C2(Cl)C3(Cl)C4(Cl)C(Cl)(Cl)C5(Cl)C3(Cl)C1(Cl)C5(Cl)C24Cl (stereo not given) | 14.6 µM (active) | 
CCOP(=S)(OCC)Oc1nc(Cl)c(Cl)cc1Cl |  | inactive

assay: CCTE_Shafer_MEA_dev_AB: CCTE's Alamar Blue Assay for Cytotoxicity in the Neural Network Formation Assay, Shafer Lab (AID 2284083); conditions: not given;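 further: resazurin reduction fluorescence as viability of cultured neurons; twelve days of exposure from plating with re-dosing on DIV 5 and 9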
Summary of the method: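 Resazurin fluorescence, relative to DMSO, gauges viability after twelve days of exposure that began at plating of rat cortical neurons (1.5 x 10^5 cells/well, 48-well MEA); treatment renewed with full medium exchange on DIV 5 and 9.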

Compound | AC50 | outcome
C=C(C)C(=O)[O][Sn]([CH2]CCC)([CH2]CCC)[CH2]CCC | 0.0915 µM (active) | 
CCC(=O)C(CC(C)N(C)C)(c1ccccc1)c1ccccc1 (stereo not given) |  | inactive
ClC1(Cl)C2(Cl)C3(Cl)C4(Cl)C(Cl)(Cl)C5(Cl)C3(Cl)C1(Cl)C5(Cl)C24Cl (stereo not given) | 2.83 µM (active) | 
COP(=O)(OC)O/C(=C\Cl)c1cc(Cl)c(Cl)cc1Cl | 50 µM (active) | inactive
Cn1sc(Cl)cc1=O | 5.49 µM (active) | 
CC(=O)[O][Hg][c]1ccccc1 | 0.022 µM (active) | 
O=C1C2(Cl)C3(Cl)C4(Cl)C(Cl)(Cl)C5(Cl)C3(Cl)C1(Cl)C5(Cl)C24Cl (stereo not given) | 8.77 µM (active) | 
CC(C)(C)c1cc(O)ccc1O | 15.2 µM (active) | 
CCOP(=S)(OCC)Oc1nc(Cl)c(Cl)cc1Cl | 18.2 µM (active) and 22.5 µM (active) and 24 µM (active) | 

assay: CCTE_Shafer_MEA_dev_mutual_information_norm: CCTE's Neural Network Formation Assay for Mutual Information Normalization, Shafer Lab (AID 2284091; active means hit-call score of the fitted dose curve at least 0.9, where 1 is the maximum; inactive means score below 0.9;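 on AC50: mutual information between electrodes summarised as area under curve across four recording days; potency is for a decrease in mutual information relative to DMSO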); conditions: not given
Summary of the method: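 Developing rat cortical networks on 16-electrode MEA wells are treated throughout formation (DIV 0–12). Shared electrode information is recorded four times, converted to area-under-curve, and fitted for decreases against DMSO vehicle.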

Compound | AC50 | outcome
C=C(C)C(=O)[O][Sn]([CH2]CCC)([CH2]CCC)[CH2]CCC | 0.0123 µM (active) | 
CCC(=O)C(CC(C)N(C)C)(c1ccccc1)c1ccccc1 (stereo not given) | 6.23 µM (active) | 
ClC1(Cl)C2(Cl)C3(Cl)C4(Cl)C(Cl)(Cl)C5(Cl)C3(Cl)C1(Cl)C5(Cl)C24Cl (stereo not given) | 2.05 µM (active) | 
O=C(O)C(F)(F)C(F)(F)C(F)(F)C(F)(F)C(F)(F)C(F)(F)F |  | inactive
COP(=O)(OC)O/C(=C\Cl)c1cc(Cl)c(Cl)cc1Cl |  | inactive
O=C(O)C(F)(F)C(F)(F)C(F)(F)C(F)(F)C(F)(F)C(F)(F)C(F)(F)C(F)(F)C(F)(F)C(F)(F)F |  | inactive
Cn1sc(Cl)cc1=O | 3.45 µM (active) | 
CC(=O)[O][Hg][c]1ccccc1 | 0.0082 µM (active) | 
O=C1C2(Cl)C3(Cl)C4(Cl)C(Cl)(Cl)C5(Cl)C3(Cl)C1(Cl)C5(Cl)C24Cl (stereo not given) | 0.125 µM (active) | 
CC(C)(C)c1cc(O)ccc1O | 2.1 µM (active) | 
CCOP(=S)(OCC)Oc1nc(Cl)c(Cl)cc1Cl | 23.2 µM (active) and 15 µM (active) | inactive
